# From PubChem
# IDE exosite FP = insulin-degrading enzyme (human) exo-site inhibition; P14735; purified IDE, FL-6b probe fluorescence polarization; hits give low values; z-score at 20 µM; actives 6.3% (n = 17,000); AID 1259349;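 active = z-score of -3 or lower, meaning strong loss of probe binding signal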;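 note: His-tagged human IDE residues 42-1019 made in E. coli with 30 nM FL-6b probe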
# Target sequence (P14735 42-1019 limits assumed): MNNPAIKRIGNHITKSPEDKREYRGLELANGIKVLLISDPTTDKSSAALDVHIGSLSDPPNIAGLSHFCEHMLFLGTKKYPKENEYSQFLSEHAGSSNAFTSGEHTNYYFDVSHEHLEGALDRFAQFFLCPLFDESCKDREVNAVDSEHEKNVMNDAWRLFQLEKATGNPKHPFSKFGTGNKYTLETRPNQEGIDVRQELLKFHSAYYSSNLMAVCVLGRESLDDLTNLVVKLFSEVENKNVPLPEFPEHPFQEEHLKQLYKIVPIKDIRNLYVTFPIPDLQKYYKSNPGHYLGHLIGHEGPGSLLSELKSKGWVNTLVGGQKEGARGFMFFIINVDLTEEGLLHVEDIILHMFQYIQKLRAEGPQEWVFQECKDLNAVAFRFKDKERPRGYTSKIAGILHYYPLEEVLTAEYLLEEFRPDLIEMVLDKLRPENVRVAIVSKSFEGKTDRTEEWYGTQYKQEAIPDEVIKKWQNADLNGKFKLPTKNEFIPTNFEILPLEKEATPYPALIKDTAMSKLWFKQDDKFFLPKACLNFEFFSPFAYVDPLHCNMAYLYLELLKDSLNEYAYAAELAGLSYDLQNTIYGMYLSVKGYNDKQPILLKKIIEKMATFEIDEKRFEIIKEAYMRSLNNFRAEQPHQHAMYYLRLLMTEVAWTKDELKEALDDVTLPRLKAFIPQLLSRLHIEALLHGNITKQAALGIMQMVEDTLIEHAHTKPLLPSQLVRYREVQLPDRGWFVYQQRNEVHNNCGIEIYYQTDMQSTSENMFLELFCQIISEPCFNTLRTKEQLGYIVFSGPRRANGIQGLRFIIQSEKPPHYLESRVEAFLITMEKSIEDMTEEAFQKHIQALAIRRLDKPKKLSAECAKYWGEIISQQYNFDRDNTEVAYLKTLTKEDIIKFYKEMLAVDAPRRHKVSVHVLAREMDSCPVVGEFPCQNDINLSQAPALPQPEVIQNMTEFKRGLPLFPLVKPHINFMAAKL
# Hits are given with their value; i = inactive; ! = not active in a repeat. The sample as a whole holds a higher share of hits than the screen did.
SMILES,IDE exosite FP
Cc1ccccc1S(=O)(=O)N1CCCCN2[C@H](CO)[C@H](c3ccc(-c4cccnc4)cc3)[C@H]2C1,i
O=C(C[C@H]1C=C[C@H](NC(=O)Nc2cccc(F)c2)[C@H](CO)O1)NCC1CCCCC1,i
C[C@H]1CN([C@@H](C)CO)C(=O)c2cccc(NC(=O)c3ccncc3)c2O[C@@H]1CN(C)Cc1ccc2c(c1)OCO2,i
CC(C)C#Cc1ccc([C@H]2[C@@H](CO)N3CCCCN(C(=O)NC(C)C)C[C@@H]23)cc1,i
COc1ccc(C#Cc2ccc([C@H]3[C@@H](CO)N4CCCCN(C(=O)Nc5ccccc5)C[C@@H]34)cc2)cc1,i
O=C(C1CCOCC1)N1C[C@@H]2N[C@H](C1)C2c1ccc(-c2ccccc2F)cc1 (stereo partly drawn),-3.02!
CCCC(=O)Nc1ccc2c(c1)OC[C@H](C)N(S(=O)(=O)c1cn(C)cn1)C[C@@H](C)[C@@H](OC)CN(C)C2=O,i
CS(=O)(=O)N1C[C@@H](O)COC[C@H]2O[C@@H](CC(=O)NCc3ccccc3)CC[C@@H]21,i
CCC(=O)N1CC(=O)N2[C@H](CO)[C@H](c3ccc(C#CCc4ccccc4)cc3)[C@@H]2C1,-5.83
Cc1ccccc1-c1ccc(C2[C@@H]3CN(S(=O)(=O)c4ccccc4C)C[C@H]2N3)cc1 (stereo partly drawn),-10.8!
Cc1ccccc1-c1ccc(C2[C@@H]3CN(Cc4cccnc4)C[C@H]2N3)cc1 (stereo partly drawn),-13.9
COc1ccccc1NC(=O)N1CCCCN2[C@@H](CO)[C@H](c3ccc(C#Cc4ccccc4)cc3)[C@@H]2C1,i
CN(C)C(=O)c1ccc(-c2ccc([C@@H]3[C@@H](C#N)N(C(=O)Nc4ccccc4F)[C@H]3CO)cc2)cc1,i
N#C[C@@H]1[C@H](c2ccc(-c3ccccc3F)cc2)[C@H](CO)N1C(=O)C1CCOCC1,i
O=C(c1cnccn1)N1CC(=O)N2[C@H](CO)[C@@H](c3ccc(C#CCc4ccccc4)cc3)[C@H]2C1,i
CC(=O)NC[C@@H]1[C@H](c2ccc(-c3cccnc3)cc2)[C@H](CO)N1C(=O)C1CC1,i
COc1ccc(S(=O)(=O)N(C)C[C@@H]2Oc3ncccc3C(=O)N([C@H](C)CO)C[C@@H]2C)cc1,i
CCS(=O)(=O)N1CCCCN2[C@@H](CO)[C@@H](c3ccc(C#Cc4ccccc4OC)cc3)[C@@H]2C1,-20
Cc1ccccc1-c1ccc(C2[C@@H]3CN(C(=O)C4CCOCC4)C[C@H]2N3)cc1 (stereo partly drawn),-7.71!
O=C(C1CCC1)N1CC(=O)N2[C@H](CO)[C@@H](c3ccc(C#Cc4cccc(F)c4)cc3)[C@H]2C1,-6.94
CCCC#Cc1ccc([C@@H]2[C@H]3CN(C(=O)c4ccccn4)CC(=O)N3[C@H]2CO)cc1,i
Cn1cnc(S(=O)(=O)N[C@@H]2CC[C@@H](CC(=O)NCC3CCCCC3)O[C@@H]2CO)c1,i
COc1ccc(C#Cc2ccc([C@@H]3[C@@H](CO)N4CCCCN(S(=O)(=O)c5cn(C)cn5)C[C@@H]34)cc2)cc1,i
O=C(NC[C@H]1[C@@H](c2ccccc2)[C@@H](CO)N1Cc1ccccn1)NC1CCCC1,i
C[C@@H]1CN([C@@H](C)CO)C(=O)c2cc(N(C)C)ccc2O[C@@H](C)CCCCO[C@@H]1CN(C)S(=O)(=O)c1cn(C)cn1,i
SMILES,IDE exosite FP
O=C(Nc1ccc(F)cc1)N1CC(=O)N2[C@H](CO)[C@H](c3ccc(C#Cc4ccc(F)cc4)cc3)[C@@H]2C1,i
COCC(=O)N1CC2(C1)CN(Cc1cccc(F)c1)[C@H](CO)c1c2c2ccc(OC)cc2n1C,i
COc1ccc([C@H]2C/C=C\C[C@H](c3cccc(Cl)c3)NC(=O)[C@@H](c3ccccc3)CC(=O)N2)c(OC)c1,i
CC(C)NC(=O)N1CCCCN2[C@H](CO)[C@H](c3ccc(C#C[C@H](C)O)cc3)[C@@H]2C1,i
COc1cccc(S(=O)(=O)N2[C@@H]3CNC[C@H]2C3c2ccc(/C=C/c3ccccc3)cc2)c1 (stereo partly drawn),i
C/C=C/c1ccc([C@H]2[C@@H](CO)N(C(=O)Cc3ccccn3)[C@H]2C#N)cc1,i
COc1cccc(-c2ccc([C@H]3[C@@H](CO)N(C(=O)Cc4ccncc4)[C@H]3C#N)cc2)c1,-4.79
COc1ccc(-c2ccc([C@@H]3[C@@H](CO)N4C(=O)CN(Cc5ccc(C)cc5)C[C@H]34)cc2)cc1,i
COc1ccccc1S(=O)(=O)N1C[C@@H]2N[C@H](C1)C2c1ccc(-c2ccccc2C)cc1 (stereo partly drawn),-7.95!
CCN(C[C@H]1N[C@H](CO)[C@@H]1c1ccc(-c2cccc(F)c2)cc1)C(=O)COC,i
CCCC#Cc1ccc([C@H]2[C@@H](CO)N3CCCCN(C(=O)NC4CCCC4)C[C@H]23)cc1,-3.2
OC[C@@H]1[C@@H](c2ccc(-c3ccccc3F)cc2)[C@@H]2CN(Cc3ccncc3)CCCCN12,i
COc1cccc(-c2ccc([C@@H]3[C@@H](CO)N4CCCCN(C(=O)NC(C)C)C[C@H]34)cc2)c1,-6.62
O=C(NC[C@@H]1[C@H](c2ccccc2)[C@H](CO)N1CC1CCCC1)c1ccccc1,i
O=C(c1cnccn1)N1CC(=O)N2[C@@H](CO)[C@H](c3ccc(C#CCc4ccccc4)cc3)[C@@H]2C1,i
CCC(=O)N1[C@@H](CO)[C@@H](c2ccccc2)[C@@H]1CN(CC)C(=O)NC1CCCC1,i
CC(C)NC(=O)N1CCCCN2[C@H](C1)[C@H](c1ccc(C#Cc3ccccc3)cc1)[C@@H]2CO,-13
CCN(C[C@H]1[C@@H](c2ccccc2)[C@@H](CO)N1CC1CC1)C(=O)c1ccccc1F,i
Cc1ccccc1-c1ccc([C@@H]2[C@H](CO)N3CCCCN(C(=O)NC4CCCC4)C[C@@H]23)cc1,-19
CCCC#Cc1ccc([C@@H]2[C@H](CO)N3C(=O)CN(S(=O)(=O)Cc4ccccc4)C[C@@H]23)cc1,i
O=C1CNC[C@@H]2[C@@H](c3ccc(-c4ccccc4F)cc3)[C@H](CO)N12,i
CCCC#Cc1ccc([C@@H]2[C@@H](CO)N3CCCCN(C(=O)NC4CCCC4)C[C@@H]23)cc1,i
C/C=C/c1ccccc1[C@@H]1[C@@H](C#N)N(C(=O)CN2CCOCC2)[C@H]1CO,i
O=C(CN1CCOCC1)N1CCCCN2[C@@H](CO)[C@@H](c3ccc(-c4ccccc4)cc3)[C@@H]2C1,i
O=C(c1cnccn1)N1CC(=O)N2[C@H](CO)[C@H](c3ccc(C#CC4CCCCC4)cc3)[C@@H]2C1,i
SMILES,IDE exosite FP
CO[C@H]1CN(C)C(=O)c2cc(NC(=O)CC(F)(F)F)ccc2OC[C@H](C)N(CC2CC2)C[C@@H]1C,i
O=C(c1ccccc1F)N1CC(=O)N2[C@@H](CO)[C@H](c3ccc(-c4cccnc4)cc3)[C@@H]2C1,i
O=C(Nc1cccc(F)c1)N1CC(=O)N2[C@H](C1)[C@@H](c1ccc(Br)cc1)[C@@H]2CO,i
O=C(c1cnccn1)N1CC(=O)N2[C@H](CO)[C@@H](c3ccc(C#CCC4CCCC4)cc3)[C@@H]2C1,i
CN(C)CC(=O)N1[C@@H](C#N)[C@@H](c2ccc(-c3cccc(C(=O)N(C)C)c3)cc2)[C@@H]1CO,i
O=C1CN(Cc2ccc(F)cc2)C[C@@H]2[C@@H](c3ccc(-c4cccnc4)cc3)[C@@H](CO)N12,i
O=C(c1ccncc1)N1CC(=O)N2[C@@H](CO)[C@@H](c3ccc(-c4ccccc4)cc3)[C@@H]2C1,i
